# Results: PubChem BioAssay AID493210 (National Center for Advancing Translational Sciences (NCATS), 2011)
# The other results are listed elsewhere or left out. Activity calls are given as the source filed them. Calls follow the shape of the full dose curve.
# Biological target: Aldehyde dehydrogenase 1A1 (Homo sapiens) (UniProt P00352)
# Assay: Inhibitors of Aldehyde Dehydrogenase 1 (ALDH1A1): Followup Confirmation and Counterscreen
# Conditions: purified ALDH1A1, NADH fluorescence, propionaldehyde/NAD+
# Description: Aldehyde dehydrogenase 1 (ALDH1A1) catalyzes the NAD+ dependent oxidation of a variety of endogenous and exogenous aldehydes to the corresponding carboxylic acids. The enzyme is the critical step in the metabolic activation of retinoic acid, which plays essential roles as nuclear receptor ligand. […] See [1] through for more information on ALDH1A1. Inhibition of ALDH1A1 activity was screened by utilizing propionaldehyde as an electron donor and NAD+ as an electron acceptor/cofactor. An increase in the fluorescence intensity due to conversion of NAD+ to NADH was used to measure the enzyme activity. See [5] for screening methodology used. References: [1] Manzer R, Qamar L, Estey T, Pappa A, Petersen DR, Vasiliou V. Molecular cloning and baculovirus expression of the rabbit corneal aldehyde dehydrogenase (ALDH1A1) cDNA. DNA Cell Biol. 2003 May;22(5):329-38. […] Quantitative high-throughput screening: a titration-based approach that efficiently identifies biological activities in large chemical libraries. […]
# Buffer: 100 mM Hepes pH 7.5, 0.01% Tween 20. […] The plates were immediately transferred to and read twice on ViewLux High-throughput CCD imager (Perkin-Elmer) 20 minutes apart using 360 nm excitation and 450 nm emission fluorescence protocol. The fluorescence intensity difference between the second and the first time points was used to compute reaction progress.
# Chain of Aldehyde dehydrogenase 1A1 (Homo sapiens) (P00352 whole entry, looked up): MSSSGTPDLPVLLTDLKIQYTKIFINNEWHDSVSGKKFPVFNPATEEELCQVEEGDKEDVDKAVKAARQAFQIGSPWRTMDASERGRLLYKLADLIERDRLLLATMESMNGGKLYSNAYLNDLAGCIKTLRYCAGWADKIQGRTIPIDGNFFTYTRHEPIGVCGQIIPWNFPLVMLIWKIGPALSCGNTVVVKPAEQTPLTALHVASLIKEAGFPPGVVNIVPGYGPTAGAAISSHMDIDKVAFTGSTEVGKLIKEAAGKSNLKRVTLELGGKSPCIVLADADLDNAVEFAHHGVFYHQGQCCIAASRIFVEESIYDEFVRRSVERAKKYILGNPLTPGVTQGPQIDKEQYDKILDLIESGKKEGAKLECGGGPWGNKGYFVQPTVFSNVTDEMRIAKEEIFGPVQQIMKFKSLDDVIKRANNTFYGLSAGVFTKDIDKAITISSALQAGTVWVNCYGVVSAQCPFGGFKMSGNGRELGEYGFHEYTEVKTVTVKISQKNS
compound,measurement,value
C[C@]12CC[C@@H]3C(=CCc4cc(O)ccc43)[C@@H]1CCC2=O,Potency,501 nM (active)
